Source: PubChem BioAssay (NCATS)
Records with an inconclusive call do not appear. Where a call stands in place of a potency, no number is given. Calls of active or inactive are those of the source. Unless noted, calls come from the whole dose curve; as a rule, active = well fitted curve in the direction sought with a large enough effect in the repeat runs; inconclusive = weak or mixed curves; inactive = no such curve, though single readings can be large; an effect the other way counts as inactive or inconclusive.

Tests used:
[1] = target: Calcium and integrin-binding protein 1 (Homo sapiens) (UniProt Q99828); assay: Primary qHTS for Identification of Calcium Integrin Binding Protein 1 (CIB1) Competitor (AID 1508620; active = well fitted curve in the direction sought with a large enough effect; an effect the other way counts as inactive or inconclusive;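 note: GST tagged CIB1 binding a fluorescein labelled alphaIIb integrin peptide tracer; top concentration of the series differs between compounds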)
Chain of Calcium and integrin-binding protein 1 (Homo sapiens) (Q99828 whole entry, looked up): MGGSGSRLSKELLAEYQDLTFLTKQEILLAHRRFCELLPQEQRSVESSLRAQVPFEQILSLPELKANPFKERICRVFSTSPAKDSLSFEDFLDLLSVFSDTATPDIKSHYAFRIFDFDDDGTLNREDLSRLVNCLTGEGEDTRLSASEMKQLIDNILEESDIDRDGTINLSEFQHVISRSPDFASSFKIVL
Outline: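 CIB1-GST (1 uM final) and compound incubated 15 min at room temperature before adding FITC-alphaIIb peptide tracer (100 nM final). Competition for binding read by fluorescence polarization (ex 480, em 540) after another 15 min at room temperature.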

[2] = target: Cytochrome P450 2D6 (Homo sapiens) (UniProt P10635); assay: Cytochrome P450 family 2 subfamily D member 6 (CYP2D6) small molecule antagonists: luciferase biochemical (cell-free) qHTS assay (AID 1645840); note: nearly all actives have a fitted effect of over 55% in size; note: potency is the fitted concentration of half-maximal effect
Chain of Cytochrome P450 2D6 (Homo sapiens) (P10635 whole entry, looked up): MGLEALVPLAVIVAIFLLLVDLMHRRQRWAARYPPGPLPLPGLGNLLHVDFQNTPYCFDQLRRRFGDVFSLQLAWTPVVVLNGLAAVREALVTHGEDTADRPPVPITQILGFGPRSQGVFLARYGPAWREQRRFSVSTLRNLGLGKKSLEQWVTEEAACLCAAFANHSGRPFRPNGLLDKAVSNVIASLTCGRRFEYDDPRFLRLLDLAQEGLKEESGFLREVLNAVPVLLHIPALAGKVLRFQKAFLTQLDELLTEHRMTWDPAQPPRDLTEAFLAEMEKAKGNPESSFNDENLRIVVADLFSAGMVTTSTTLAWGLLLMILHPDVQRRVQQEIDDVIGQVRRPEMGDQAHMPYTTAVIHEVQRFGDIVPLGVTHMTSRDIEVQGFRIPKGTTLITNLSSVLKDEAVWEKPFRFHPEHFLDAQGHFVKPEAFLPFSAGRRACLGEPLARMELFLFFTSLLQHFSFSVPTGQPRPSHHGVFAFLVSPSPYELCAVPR
Outline: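 P450-Glo CYP2D6 system: proluciferin substrate converted by enzyme to luciferin, read by luminescence proportional to activity. Enzyme-substrate mix with compound 10 min at room temperature, then NADPH regeneration 1 h before detection reagent.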

SMILES	Potency [1]	Potency [2]
CC1(C)Oc2ncnc(N)c2N=C1c1ccc(C23CCC(CC(=O)O)(CC2)CC3)cc1	inactive	inactive
CN1CCN(C2=Nc3ccccc3Nc3ccc(OS(=O)(=O)C(F)(F)F)cc32)CC1	inactive	3.38 µM (active)
C[C@@H]1C[C@H](C)CN(CCC(=O)Nc2ccc(Br)cc2)C1	inactive	0.0674 µM (active)
Cc1nc2ccc(-n3ncc(C(=O)c4cc5ccccc5[nH]4)c3N)cc2[nH]1	inactive	23.9 µM (active)
CCn1c2ccccc2c2cc(Nc3ccnc(NCCCN4CCOCC4)n3)ccc21	inactive	inactive
COc1ccc(-c2cnc3c(-c4cccc5ncccc45)cnn3c2)cc1	inactive	inactive
CCOC(=O)N1c2ccc(C(F)(F)F)cc2C(N(Cc2cc(C(F)(F)F)cc(C(F)(F)F)c2)C(=O)OC)CC1CC (stereo unspecified)	inactive	inactive
C=C1CCN([C@H](C)[C@](O)(Cn2cncn2)c2ccc(F)cc2F)CC1	inactive	23.9 µM (active)
O=C(Nc1cc(C(F)(F)F)cc(C(F)(F)F)c1)c1cnc(Cl)nc1C(F)(F)F	inactive	19 µM (active)
CCCC(CCC)C(=O)NCc1ccc2c(cnn2-c2ccccc2OC)c1	inactive	13.5 µM (active)
CCC[C@@]1(CCc2ccccc2)CC(O)=C([C@H](CC)c2cccc(NS(=O)(=O)c3ccc(C(F)(F)F)cn3)c2)C(=O)O1	inactive	6.01 µM (active)
COc1cc2ncnc(Oc3ccc(CC(=O)Nc4cnn(C(C)C)c4)cc3)c2cc1OC	inactive	inactive
C=CC(=O)N1CCC(Oc2cc3c(Nc4ccc(Cl)c(Cl)c4F)ncnc3cc2OC)CC1	inactive	2.68 µM (active)
